Screens: PubChem, National Center for Advancing Translational Sciences (NCATS)
Compounds with a hit are over-represented: about 4.4% of the library has one in this group of screens.
TRHR ag – qHTS for Small Molecule Agonists and Allosteric Enhancers of Human TRH Receptor: Primary Screen for Agonists | Thyrotropin-releasing hormone receptor (Homo sapiens), P34981 | TRHR cells, calcium flux fluo-8, FDSS agonist mode | activation, % at 2 µM | hit rate 0.18% among 360,000 | AID 493084, 2011
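In this calcium-flux screen, cells bearing human TRHR are dye-loaded with fluo-8, baselined for 10 cycles, then exposed to library compounds; positive kinetic calcium responses during the agonist phase mark hits, with TRH as control.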
D1 PAM – Potentiators of Human D1 Dopamine Receptor: qHTS; hit rate 0.036% among 360,000; HEK293 TREx D1 cells, calcium flux, dopamine EC20 potentiation; AID 504651, 2011; D(1A) dopamine receptor (Homo sapiens), P21728; potentiation, % at 10 µM; in the data active = potentiation above about 30%
Target sequence (P21728 whole entry, looked up): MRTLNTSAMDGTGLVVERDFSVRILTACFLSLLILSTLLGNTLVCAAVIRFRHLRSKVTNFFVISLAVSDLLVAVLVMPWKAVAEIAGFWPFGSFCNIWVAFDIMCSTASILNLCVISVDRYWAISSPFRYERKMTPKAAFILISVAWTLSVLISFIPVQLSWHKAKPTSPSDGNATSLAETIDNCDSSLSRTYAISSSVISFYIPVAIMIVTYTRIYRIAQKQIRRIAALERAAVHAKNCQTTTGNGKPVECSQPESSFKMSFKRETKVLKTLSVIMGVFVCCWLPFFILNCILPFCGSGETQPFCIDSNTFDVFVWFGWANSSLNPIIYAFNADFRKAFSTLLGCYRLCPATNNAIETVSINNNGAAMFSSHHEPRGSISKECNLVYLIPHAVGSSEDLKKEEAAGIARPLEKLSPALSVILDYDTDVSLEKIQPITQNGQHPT
D1 antagonist – Antagonist of Human D 1 Dopamine Receptor: qHTS. HEK293 TREx D1 cells, calcium flux, dopamine EC80; active compounds read low. activity change, negative = inhibition, % at 10 µM. hit rate 3.2% among 360,000. AID 504652, 2011; in the data active = activity change below about -30%
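Kinetic fluorescence of a calcium dye serves as the read-out. D1-expressing Hek293 Trex cells, induced overnight at 30 C, are exposed to compound for 180 s before an EC80 dopamine addition, then read 180 s further.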
USP1 inh – Inhibitors of USP1/UAF1: Primary Screen; Ubiquitin carboxyl-terminal hydrolase 1 (Homo sapiens), O94782; recombinant USP1/UAF1, Ub-Rhodamine cleavage fluorescence; Potency, µM (series often up to 57.1 µM), actives largely listed as inhibitors; hit rate 0.23% among 390,000; AID 743255, 2014; active = well fitted inhibition curve with a large enough effect; inconclusive = small, poorly fitted or top-dose-only effect; inactive = no such curve, though single readings can be large or run the other way; note: nearly all actives have a fitted effect of over 60% in size
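High-throughput fluorogenic screen: 1nM USP1/UAF1 complex, Ub-Rho substrate 150nM final, 50mM HEPES pH 7.8 with 0.5mM EDTA, 0.1 mg/ml BSA, 1mM TCEP and 0.01% Tween-20.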
TRHR enhancer – qHTS for Small Molecule Agonists and Allosteric Enhancers of Human TRH Receptor: Primary Screen for Enhancers. AID 493056, 2011. hit rate 0.66% among 360,000. Thyrotropin-releasing hormone receptor (Homo sapiens), P34981. TRHR cells, fluo-8 calcium fluorescence, EC20 TRH enhancement. enhancement, % at 2 µM; in the data active = enhancement above about 30%
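Enhancer read-out: after compound pinning and an initial kinetic agonist-mode read, an EC20 of TRH (10 nM final) was injected and fluo-8 calcium signal (Ex 480/Em 530) followed at 1 s/cycle for 100 cycles in TRHR-expressing cells.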
D1 agonist – Allosteric Agonists of the Human D1 Dopamine Receptor: qHTS | hit rate 1% among 360,000 | activation, % at 2 µM | HEK293 T-REx D1 cells, calcium flux, agonist mode
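Agonism was scored from calcium flux recorded over 180 s (1 read/s) after pintool compound addition, following a 10-cycle baseline. Cells were inducible force-coupled HEK293 TREx D1, plated overnight at 30 C and loaded with no-wash calcium dye.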
Numbers stand for hits; 0 = inactive; ? = inconclusive; - = no result given. Cut-off read from the data, not from the text of the source, unless noted: active = activation above about 30%; inactive = the rest.

SMILES	TRHR ag	D1 PAM	D1 antagonist	USP1 inh	TRHR enhancer	D1 agonist
COc1ccc(S(=O)(=O)c2c(Nc3ccc(C)cc3C)sc(C(=O)c3ccc(F)cc3)c2N)cc1	0	0	-48	0	0	88
CCc1ccccc1NS(=O)(=O)c1ccc(-c2coc(C)n2)cc1	0	0	0	?	0	0
CCCn1c(-c2cccc(F)c2)nc2c1c(=O)[nH]c(=O)n2Cc1ccccc1	0	-	0	0	0	0
Cc1ccsc1C(=O)NNC(=O)Nc1ccc(Cl)c(Cl)c1	0	0	0	0	39	0
N#Cc1ccc(-c2nc3ccc(Br)cc3c(=O)n2O)cc1	0	0	0	0	0	0
COc1cccc(CNC(=O)CSc2ccc(-c3sc(-c4ccccc4)nc3C)nn2)c1	0	0	0	?	0	0
N#C/C(=C(/O)COc1ccc(Cl)cc1)c1nc2ccccc2s1	0	0	0	0	0	0
CCn1c2ccccc2c2cc(NC(=O)c3ccc(Br)o3)ccc21	0	0	0	0	0	0
CC(C)C(=O)OC1=CN(Cc2ccccc2)S(=O)(=O)c2ccccc21	0	0	0	?	0	0
CCC(NC(=O)c1ccc2nc(Cc3ccc(OC)cc3)oc2c1)c1ccncc1 (configuration not stated)	0	0	-41	0	0	0
CC1CCCC(C)N1CC(O)COc1c(F)cc(Br)cc1F (configuration not stated)	0	0	-52	0	0	0
Cc1cc(C)cc(Nc2cc(C(=O)NCc3ccccc3)c3ccccc3n2)c1	0	0	0	0	0	0
Cc1nc2c(cnn2-c2ccccc2)c(=O)[nH]1	0	0	-38	0	0	0
O=C(O)CCCN1C(=O)NC2NC(=O)NC21 (configuration not stated)	0	0	-31	0	0	0
COc1ccc(N2CCN(CCCNC(=O)c3sc4ncccc4c3-n3cccc3)CC2)cc1	0	0	0	0	0	0
CCOc1ccc(CNC(=O)c2cnc3sc(N4CCOCC4)nn3c2=O)cc1	0	0	-61	0	0	0
COc1ccc(/C=N\NC(=O)CC(=O)Nc2cccc(Cl)c2)cc1OC	0	0	-51	0	0	0
Cc1cc(C)cc(NC(=O)COc2cccc3c(=O)n(C)ccc23)c1	0	0	-	0	0	0
CCOc1ccc(CC(=O)Nc2ccc3nc(N4CCCCC4)cc(C)c3c2)cc1OCC	0	0	0	0	0	0
COc1cccc(CN2CCCC(C(=O)N3CCCCC3)C2)c1OC (configuration not stated)	0	0	0	0	33	0
CN1CCN(c2ncnc3c2c(-c2ccccc2)cn3-c2ccc(F)cc2)CC1	0	0	-42	0	0	0
COc1ccc(F)cc1C(=O)C1CCCN(C(=O)c2ocnc2C)C1 (configuration not stated)	0	0	-32	0	0	0
O=c1cc(-c2ccccc2)[nH]n1-c1ccccc1	-	-	-	0	-	-
CN1CCN(/N=C/c2nc(-c3ccc(Cl)cc3)n3ccccc23)CC1	0	0	-61	0	0	0
O=[N+]([O-])c1ccc(Sc2ccccn2)nc1	0	0	-67.6	0	0	0
SMILES	TRHR ag	D1 PAM	D1 antagonist	USP1 inh	TRHR enhancer	D1 agonist
N#C/C(=C\c1cccnc1)c1nc2c(s1)CCCC2	0	0	0	0	0	0
Cc1ccc(C(=O)NC2=NC(c3ccc(C)cc3)CC(=O)N2)cc1 (configuration not stated)	0	0	0	0	0	0
Nc1nnc(SCC(=O)OCC(=O)Nc2ccccc2F)s1	0	0	-56	0	0	0
Cc1ccc(CCNC(=O)c2ccc3c(c2)N(Cc2cccc(Cl)c2)C(=O)c2ccccc2S3(=O)=O)cc1	0	0	0	0	0	0
COCCN(Cc1nc2ccccc2c(=O)[nH]1)C(=O)c1cccc(S(=O)(=O)N2CCCC2)c1	0	0	-55	0	0	0
CN(C)CCNS(=O)(=O)c1ccc(N2CCN(c3ccc(F)cc3)CC2)c([N+](=O)[O-])c1	0	0	-49	0	0	59
CC(=NCCc1ccccc1)C1=C(O)CSC1=O	0	0	-46.0	0	0	0
O=C(CCn1ccc2cc(S(=O)(=O)N3CCCC3)ccc21)NCc1cccc(Br)c1	0	0	0	0	0	0
COc1ccc(CCn2c(C(C)C)nc3c(c(=O)c4ccccc4n3C)c2=O)cc1	0	0	0	0	0	140.3
CC(=O)c1ccc(NC(=O)Nc2sc3nc4n(c(=O)c3c2C)CCC(C)CC4)cc1 (configuration not stated)	0	0	0	0	0	0
N#C/C(=C\c1ccc(-c2cc(Cl)ccc2Cl)o1)C(=O)Nc1ccccc1C(=O)O	0	0	0	0	0	0
Cc1c2cnn(CC(=O)NC(C)C)c(=O)c2c(C)n1Cc1cccc(Cl)c1	0	0	-55	0	0	0
CCn1nnc2cc(C(=O)Nc3ccc(OC)cc3)ccc21	0	0	0	0	0	0
Cc1nc2ncnn2c(C)c1CCC(=O)O	0	0	-37.5	0	0	0
C=CCc1cccc2cc(NC(C)=O)c(=O)oc12	0	0	0	0	0	0
O=C(Nc1ccccc1)Nc1ccc2c(c1)CCC2	0	0	0	0	0	0
CC(=O)c1ccc(OCC(=O)c2cc(C)n(-c3ccc4c(c3)OCO4)c2C)cc1	0	0	-44	0	0	0
c1ccc(CN2CCC3(CC2)Nc2ccccc2CO3)cc1	0	0	0	0	0	0
CCN(CC)C(=O)C1CCCN(C/C=C/c2ccccc2[N+](=O)[O-])C1 (configuration not stated)	0	0	-62	0	0	0
O=C(Nc1ccccc1Br)C(Cc1ccccc1)NS(=O)(=O)c1cccc2nsnc12 (configuration not stated)	0	0	0	0	0	0
O=C(c1cccs1)c1ccc(-c2cccs2)s1	0	0	-37.7	0	0	70.3
